Bioassay records as filed in PubChem BioAssay.
In the library only some 7.4% were active in any assay of this set; here they are far more common.
Rab9 promoter act – activators of Rab9 promoter; 320,000 tested, 2.8% active; AID 485297; Potency, µM (highest dose often 9.22 µM), inactives show top-dose activation, negative = inhibition, actives largely listed as activators; Huh7 Rab9 promoter-luciferase reporter, luminescence, 24 h; further: % of control where 0% means no effect; nearly all actives have a fitted effect of over 60% in size
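Luminescence read-out: Huh7 cells stably expressing Rab9-luciferase, treated 24 h with compound at 37 °C, then lysed with luciferase reagent for 10 min at ambient before reading.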
FLuc counter – firefly luciferase modulation, counter-screen for miR-21 project | Potency, µM (highest dose often 57.5 µM), for inactives: at the top dose activity change, negative = inhibition, most hits filed as inhibitors | P08659 | 360,000 tested, 6.9% active | purified FLuc, Km substrates, luminescence inhibition;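 further: plate controls were vehicle for no effect and reference inhibitor for full effect; nearly all actives have a fitted effect of over 55% in size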
Target sequence (P08659 whole entry, looked up): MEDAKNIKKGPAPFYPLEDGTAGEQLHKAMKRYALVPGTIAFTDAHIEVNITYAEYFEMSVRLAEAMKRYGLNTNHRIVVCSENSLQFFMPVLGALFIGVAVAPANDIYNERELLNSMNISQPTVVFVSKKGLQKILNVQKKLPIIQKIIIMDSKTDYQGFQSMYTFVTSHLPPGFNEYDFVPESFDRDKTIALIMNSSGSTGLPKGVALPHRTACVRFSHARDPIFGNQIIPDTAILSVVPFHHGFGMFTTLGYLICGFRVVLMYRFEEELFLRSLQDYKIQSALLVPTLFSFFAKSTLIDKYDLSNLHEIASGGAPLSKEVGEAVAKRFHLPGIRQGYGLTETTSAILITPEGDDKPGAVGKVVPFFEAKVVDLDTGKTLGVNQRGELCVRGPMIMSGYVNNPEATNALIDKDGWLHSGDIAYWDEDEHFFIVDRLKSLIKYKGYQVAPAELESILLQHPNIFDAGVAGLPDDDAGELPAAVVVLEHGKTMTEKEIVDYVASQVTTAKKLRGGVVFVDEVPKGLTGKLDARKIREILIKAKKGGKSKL
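Biochemical qHTS of compounds, final roughly 60 µM downward over six points, against 10 nM purified firefly luciferase using Km concentrations of substrates (10 uM D-luciferin, 10 uM ATP) in Tris acetate pH 7.5 buffer; luminescence output.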
SMN2 splice enh – enhancers of SMN2 splice variant expression. HEK293 SMN2-luciferase splicing reporter, luminescence, 30-36 h. Potency, µM (highest dose often 46.1 µM), for the others: at the top dose activity change, positive = activation, usual class: activators. 210,000 tested, 2.8% active. AID 1458; further: % of control where 0% means no effect; nearly all actives have a fitted effect of over 55% in size
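HEK293 cells carry an SMN2 […]–luciferase reporter in which exon 7 inclusion puts luciferase in frame. Cells were plated 10-12 h before compound addition, then incubated 30-36 h at 37C. ONE-Glo luminescence was read; sodium butyrate at 4.5 mM final served as control.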
NPC1 prom act – activators of NPC1 promoter; Huh7 NPC1 promoter luciferase reporter, 24 h; AID 485313; 320,000 tested, 2.4% active; Potency, µM (highest dose often 9.22 µM), inactives show at the top dose activation, hits mostly activators; further: % of control where 0% means no effect; nearly all actives have a fitted effect of over 60% in size
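NPC1 promoter–luciferase Huh7 cells; 24 h compound; luminescence.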
ELG1 genotox – inducers of genotoxicity in HEK293T ELG1-luciferase cells. HEK293T ELG1-luciferase reporter, luminescence, 16 h. Potency, µM (highest dose often 46 µM), for the others: at the top dose activity change, positive = activation, actives largely listed as activators. 330,000 tested, 1.3% active. AID 504466; further: % of control where 0% means no effect; nearly all actives have a fitted effect of over 60% in size
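HEK293T cells expressing luciferase-tagged ELG1 were treated with compound or DMSO for 16 hr at 37°C. Luciferase activity was then read after 30 min with ONE-Glo at room temperature; rising signal flags genetic stress.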
* hit, by the source's call; ? = inconclusive; nt = no result given; [ ] = dose if it differs, or a comment. The call rests on the fitted dose curve; in most records, active means well fitted curve in the direction sought with a large enough effect; inconclusive means small, poorly fitted or top-dose-only effect, or another doubt; inactive means no such curve, though single readings can be large; an effect the other way counts as inactive or inconclusive. Potency means the concentration at half of the fitted maximal effect.

SMILES	Rab9 promoter act	FLuc counter	SMN2 splice enh	NPC1 prom act	ELG1 genotox
Brc1c(CSc2nc3ccccc3o2)nc2ncccn12	?	15µM*	28%	?	?
N#Cc1ccccc1-c1cncnc1NCc1cccnc1	nt	nt	2%	nt	nt
COc1cccc(CNC(=O)COc2cc(=O)n(C)c3ccccc23)c1	nt	-7%	12%	nt	nt
CCOC(=O)C(=O)Nc1ccc(OCc2ccccc2)cc1	-3%	?	nt	-3%	0%
COC(=O)/C(=C/c1ccc(OC)cc1)NC(=O)c1ccco1	1%	-2%	-6%	-2%	0%
Cc1cc(N2CCN(c3ccccc3)CC2)nc2ccccc12	14%	15µM*	nt	11%	4%
CSc1nnc(NC(=O)c2ccco2)s1	22%	-19%	nt	?	17%
Oc1ccc2ccccc2c1CN(Cc1c(O)ccc2ccccc12)C1CCCCC1	nt	nt	-11%[9.22 µM]	nt	nt
Cc1ccc(C(=O)O/N=C/c2c(C)nn(C)c2Cl)cc1	-6%	11µM*	-1%	-1%	-3%
Cc1ccc2nc(NC(=O)[C@H](C)N3C(=O)C4CC=CCC4C3=O)sc2c1 (stereo not given in full)	-21%	17µM*	21%	-14%	5%
Cc1ccc2c(COC(=O)c3ccccc3F)cc(=O)oc2c1	?	0.19µM*	nt	?	2.1µM*
CNc1ccc(/C=C2\COc3ccccc3C2=O)cc1[N+](=O)[O-]	?	1.9µM*	10%	25%	4%
Cc1ccc(C)c(S(=O)(=O)NC(C)C(=O)Nc2ccc(-c3nc4ccccc4s3)cc2)c1 (stereo not given)	3.2µM*	7.6µM*	5%	3.5µM*	?
O=C1[C@@H]2[C@@H](C(=O)N1c1ccc(OCc3ccccc3)cc1)[C@@H]1c3ccccc3[C@@H]2[n+]2ccccc21	nt	nt	3%[9.22 µM]	nt	nt
O=C(N/N=C/c1ccc(-c2ccccc2)o1)c1ccccc1O	19%	5.4µM*	nt	11%	0%
O=C(Nc1nc2ccccc2s1)c1cnccn1	0.32µM*	2.1µM*	6.3µM*	1.1µM*	0.46µM*
Cn1/c(=N/N=C/c2ccccn2)sc2ccccc21	1.1µM*	3.8µM*	16µM*	2.2µM*	?
CSc1ccccc1NC(=O)Nc1cccc(Cl)c1Cl	1%	2%	12%	0%	2%
COc1ccc(/C(N)=N/OC(=O)c2ccc(C)c([N+](=O)[O-])c2)cc1	21%	19µM*	-2%	20%	?
Cc1ccc2nc(N3CCN(c4ccccc4F)CC3)c3nnnn3c2c1	nt	-7%	nt	nt	nt
Cc1ccccc1CSc1nc2c(sc3ccccc32)c(=O)n1CCCC(=O)NCCCOC(C)C	nt	-1%	5%	nt	nt
CCN(CC)S(=O)(=O)c1nnc(NC(=O)COc2cccc(C)c2)s1	nt	-11%	nt	nt	nt
COc1ccc(CN(C(=O)c2cc3ccccc3oc2=O)C2CCS(=O)(=O)C2)cc1 (stereo not given)	3%	-13%	-7%	-4%	7%
C#CCNC(=O)/C=C/c1ccc(C)cc1	4µM*	11µM*	13µM*	3.2µM*	?
Cc1cccc(OCCN2C(=O)c3ccccc3C2=O)c1	3.5µM*	24µM*	19%	27%	?
SMILES	Rab9 promoter act	FLuc counter	SMN2 splice enh	NPC1 prom act	ELG1 genotox
COc1ccc(OC(=O)c2cnn(-c3ccccc3)c2C)cc1	3.2µM*	4.8µM*	?	3.2µM*	?
O=c1cc(-c2cc3ccccc3oc2=O)c2ccc(O)cc2o1	nt	nt	-2%	nt	nt
CCCCNC(=O)CCn1c(=O)c2ccccc2n(Cc2ccccc2C#N)c1=O	nt	-2%	-8%	nt	nt
O=C(COc1ccc(Cl)cc1Cl)NC1CCSC1=O (stereo not given)	3.5µM*	11µM*	?	?	16µM*
O=C(CSc1nc2cc(Cl)ccc2o1)c1cccs1	12%	19µM*	3%	9%	?
COc1ccc(CCNC(=O)CCc2c(C)c3cc4c(C)c(C)oc4cc3oc2=O)cc1OC	nt	-3%	7%	nt	nt
CCOc1ccc(C(=O)Nc2ccc3c(c2)OCCO3)cc1OC	?	2.7µM*	13µM*	?	18µM*
COc1ccc(N2CCN(c3csc4ccc(Cl)cc4c3=O)CC2)cc1	nt	-20%	nt	nt	nt
Cc1cc(-c2cn3ccccc3n2)c(C)n1-c1ccccc1	1.1µM*	0.76µM*	5.6µM*	1.6µM*	15%
Cc1nn2cc(-c3cccc(Cl)c3)cnc2c1Br	2%	?	?	-10%	?
COc1ccc(NC(=O)CN(C)C(=O)c2cc(-c3ccccc3)nc3ccccc23)cc1	0%	?	nt	-2%	-32%
C(=N/n1c2ccccc2c2ccccc21)/c1ccco1	-2%	0%	?	-5%	-9%
Cc1ccc(C)c(NC(=O)Nc2cccc(-c3cn4cccnc4n3)c2)c1	nt	-3%	-4%	nt	nt
Cc1ccc(NC(=O)C(C)Sc2nc(-c3ccccc3)c(C#N)c(=O)[nH]2)c(C)c1 (stereo not given)	nt	12µM*	nt	nt	nt
O=C(CCS(=O)(=O)c1ccc(Br)cc1)Nc1ccc(Cl)c(C(F)(F)F)c1	nt	-14%	nt	nt	nt
COc1ccc(/C=N/N2CCN(c3ccccc3OC)CC2)cc1OC	1%	?	17%	-5%	?
COC(=O)c1sc(NC(=O)c2ccoc2C)nc1C	?	?	22µM*	29%	?
COc1cc(OC)c(OC)cc1/C=C1\SC(N2CCCCC2)=NC1=O	-2%	3.8µM*	nt	-2%	9%
CCOC(=O)c1ccc(NC(=S)NNC(=O)c2cc(-c3cccnc3)nc3ccccc23)cc1	11%	21µM*	nt	4%	-17%
Cc1cc(C(=O)CN2C(=O)C(=O)N(CC(C)C)C2=O)c(C)n1-c1ccccc1F	23%	17µM*	16%	2%	5%
Cc1cc(C(=O)O)ccc1-n1c(C)cc(/C=C(/C#N)C(=O)Nc2ccccc2)c1C	1%	?	nt	-2%	-3%
Cc1nn(-c2ccccc2)c(Cl)c1C(=O)Nc1ccc(N2CCOCC2)cc1	0%	-14%	-6%	1%	-7%
O=C(OCCOc1ccccc1)c1n[nH]c2ccccc12	2.2µM*	6µM*	nt	3.5µM*	?
Cc1ccccc1CN1C(=O)c2ccccc2Sc2ccc(C(=O)NC3CCCC3)cc21	nt	4%	nt	nt	nt
CCOC(=O)c1sc(=NC(=O)c2ccccc2Br)n(C)c1C	?	2.1µM*	nt	?	?
COC(=O)c1ccc(N=Nc2c(C)[nH]n(-c3ccccc3)c2=O)cc1	-2%	-7%	nt	1%	-5%
COc1ccc(C(=O)Nc2cccc(C(=O)O)c2)cc1S(=O)(=O)N1CCCC1	?	11µM*	nt	?	-1%
Cc1cc(C(=O)Nc2cccc(-c3ccc(N4CCOCC4)nn3)c2)ccc1[N+](=O)[O-]	?	2.7µM*	nt	?	0%
